For 40 compounds, growth results are on record in PubChem BioAssay (NCI).

This is part of a sample that, as a whole, favours compounds with a hit. Of some 83,000 tested, about 20% had one in any assay.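 In brief: 96-well plates, 48 h treatment, single concentration, percent growth endpoint.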 Values without a mark were called inactive. Activity calls are given as the source filed them. How the source made its calls: active means growth percent below 10; inactive means the rest.

For the assay, the system named is HL-60(TB) leukemia. Briefly: NCI-60 one-dose screen, 48 h (100 = growth as untreated, 0 = no growth, -100 = all killed). The note with it: 10 µM unless noted.
On to `COCCCNC(=O)c1nnn2c1nc(N)c1cc(Cl)ccc12`, for which the growth was 93.7%.

Take `CCCCNc1nnc(-c2cc(-c3cc4ccccc4o3)nn2-c2ccccc2)o1`: the growth is 86.5%.

Take `c1ccc([P+](CCC[P+](c2ccccc2)(c2ccccc2)c2ccccc2)(c2ccccc2)c2ccccc2)cc1`: the growth is 30.5%.

For `COc1ccc(/C=C\c2cc(OC)c(OC)c(OC)c2)cc1OCC(=O)Nc1ccc2nc(C)sc2c1`, the growth is -5.19% (active).

On to `Cc1ccc(Nc2oc(-c3ccccc3)nc2[P+](c2ccccc2)(c2ccccc2)c2ccccc2)cc1`, for which the growth was -32.5% (active).

In the case of `COc1cccc2c1C(=O)c1c(O)c3c(c(O)c1C2=O)CC(O)(/C(C)=N/NC(=O)CCCCC(=O)N/N=C(\C)C1(O)Cc2c(O)c4c(c(O)c2C(OC2CC(N)C(O)C(C)O2)C1)C(=O)c1c(OC)cccc1C4=O)CC3OC1CC(N)C(O)C(C)O1` (stereo not given), the growth was -9.19% [5 µM] (active).

On to `O=C1c2cc3c(cc2-c2c1c1cc(F)c(F)cc1c(=O)n2C[C@H](O)CO)OCO3`, for which the growth is -16.4% (active).

With `Cc1cccc(N=Cc2ccccc2O)c1C`, the growth was 87.9%.

Turning to `C=C1c2nc3ccccc3n2C=C(c2ccc(Cl)cc2)N1Cc1ccccc1`, the growth was 60.1%.

For `Cc1ccc(SC2c3ccc(C)cc3Oc3nc(N)c(C#N)c(N)c32)cc1` (stereo not given), the growth is -6.43% (active).

On to `COc1cc(-c2nc3sccn3c2-c2ccnc(NCCNS(=O)(=O)c3ccccc3)n2)ccc1F`, for which the growth is 60.2%.

Take `COc1cc(C(=O)c2c(N)ncn2-c2ccccc2)cc(OC)c1OC`: the growth was 77.5%.

In the case of `COc1ccc(/C=C2\Oc3cc(OCCCN4CCCC4)ccc3C2=O)cc1`, the growth is 94.7%.

`CCOc1ccc(C(C[N+](=O)[O-])Sc2ccccc2N)cc1` (stereo not given): the growth was -16.2% (active).

Regarding `O=C1CCc2c(sc3[nH]c(=S)n(Cc4ccc(Cl)cc4)c(=O)c23)C1`, the growth is -5.26% (active).

For `CC(=O)NNC(=S)/N=C\C(C(=O)c1ccccc1)=C(/O)c1ccccc1`, the growth was 103%.

As to `COc1ccc(NC(=O)CSc2nc(C)c(C(C)=O)n2-c2ccc([N+](=O)[O-])cc2)cc1`, the growth was 121%.

Regarding `COc1cc2nc(-c3ccc(Cl)cc3)cc(OCCCN3CCCC3)c2cc1OC`, the growth is 32.4%.

Consider `CC(=O)N1CC(Nc2ccc(OC(F)(F)F)cc2)=CC1=O`, for which the growth was -8.58% (active).

Turning to `C#CC[C@@H]1C[C@]2(C)[C@H]3CC[C@@H]4[C@H]5C(C(=C)C)CC[C@]5(C(=O)NCCCCN)CC[C@@]4(C)[C@]3(C)CC[C@H]2C(C)(C)[C@H]1OC(C)=O` (stereo not given in full), the growth is -38.3% (active).

In the case of `O=[N+]([O-])c1cccc(C2c3ccccc3Oc3ccccc32)c1`, the growth is 99%.

On to `Nc1nc(Nc2ccccc2SSc2ccccc2Nc2nc(N)nc(-c3ccc(C(F)(F)F)cc3)n2)nc(-c2ccc(C(F)(F)F)cc2)n1`, for which the growth is -17% (active).

For `COc1ccc(-c2csc(NC(=O)CN3CCN(CCO)CC3)n2)cc1NS(=O)(=O)c1cccc2c(N(C)C)cccc12`, the growth is 93.8%.

On to `O=C(NC1CC(F)C1)c1cc2cccnc2n1-c1ccc(Cl)c(Cl)c1` (stereo not given), for which the growth was 97.2%.

For the compound `CCCN1C(=O)CSC1=Nc1ccc2cc3ccc(N=C4SCC(=O)N4CCC)cc3nc2c1`, the growth was 8.32% (active).

For `CCCCCCCCCCCCOC(=O)/C=C\C(=O)NC(N)=O`, the growth was 52.3%.

In the case of `Oc1c(Br)cc(Br)c2ccc(Cn3cc(-c4ccc(C(F)(F)F)cc4)nn3)nc12`, the growth is -5.83% (active).

On to `O=C(CBr)CN1C(=O)c2ccccc2C1=O`, for which the growth is 103%.

Turning to `CCN(CC)CCCC(C)Nc1cc(-c2cccc(OC(F)(F)F)c2)nc2ccc(N3CCCC3)cc12` (stereo not given), the growth was -61% (active).

Turning to `O=C(Cc1ccc(/C=C/C(=O)c2nccs2)cc1)Nc1ccccc1`, the growth is 75%.

For the compound `CO[C@H]1CC(O[C@@H]2/C(C)=C/C[C@@H]3C[C@@H](C[C@]4(CC[C@H](C)[C@@H](C5CCCCC5)O4)O3)OC(=O)[C@@H]3C=C(C)/C(=N/O)[C@H]4OC/C(=C\C=C\[C@@H]2C)[C@]43O)O[C@@H](C)C1O` (stereo not given in full), the growth was -48.7% (active).

`CN(C)c1ccc(-c2ccc(-c3ccc(C(=N)N)cc3)s2)cc1`: the growth was 14.4%.

As to `Nc1[nH]nc(Nc2ccccc2)c1-c1nc2ccccc2s1`, the growth was 16.6%.

In the case of `O=C(Nc1ccccc1O)c1ccc(NS(=O)(=O)c2cccc3cccnc23)cc1`, the growth is -12.2% (active).

Take `COC(=O)c1nc(-c2ccccc2)oc1S(=O)(=O)N(C)CCO`: the growth was -24.6% (active).

For `O=Nc1c2cccnc2n2nnc3ccc(Cl)cc3c12`, the growth was -48.7% (active).

Turning to `COC1C(O)CC(OC2CC(OC3CC(O[C@@H]4C(=O)c5c(cc6cc(OC7CC(OC8CC(O)C(O)C(C)O8)C(O)C(C)O7)c(C)c(O)c6c5O)CC4[C@H](OC)C(=O)C(C)=O)OC(C)C3O)OC(C)C2O)OC1C` (stereo not given in full), the growth was -18.6% (active).

Consider `CC(=O)c1ccc(N=C(C#N)C2=C(O)c3ccccc3C2=O)cc1`, for which the growth is 86.2%.

`CCCOc1ccc(/C=N/Nc2cc(C)nc3ccc(Br)cc23)cc1`: the growth was 55.3%.

`CNC(=O)c1cc(Oc2ccc3nc(NC(=O)Nc4cc(C(F)(F)F)cc(C(F)(F)F)c4)sc3c2)ccn1`: the growth was -39.8% (active).
